Experimental data: paper PMC13494018
Values without a mark were called inactive. The rule behind the calls is not given here.

Biological target: PDL1, Q9NZQ7
Sequence (Q9NZQ7 whole entry): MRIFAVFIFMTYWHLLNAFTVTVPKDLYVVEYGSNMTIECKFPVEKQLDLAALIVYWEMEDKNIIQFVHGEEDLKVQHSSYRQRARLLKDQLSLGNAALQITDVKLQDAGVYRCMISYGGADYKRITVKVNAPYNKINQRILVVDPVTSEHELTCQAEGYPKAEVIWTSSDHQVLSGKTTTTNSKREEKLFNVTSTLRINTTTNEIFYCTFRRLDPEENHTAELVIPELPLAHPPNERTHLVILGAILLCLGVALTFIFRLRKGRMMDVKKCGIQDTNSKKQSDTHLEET

Row | Binder | binding in a display sort
1 | d8r1_design_ppi_640_dldesign_0_cycle1_af2pred (protein) SEEEEKKYEELAKAGAAASKAGAVAAKHPDNPEIKKLADEAGKALSEAFTSDVETAKKLAEKVEALAKAAEALAA | not found
2 | d8r1_design_ppi_1136_dldesign_0_cycle0_af2pred (protein) SAAAAARARTAAANAAALAKKMLEAGVSPENARALVEAAAARLTPEAGAALRAEGEALVAEYAARREAEAA | binds (active)
3 | d8r1_design_ppi_419_dldesign_0_cycle1_af2pred (protein) SALEEKAKEAIEKMEKAAEELKKAAAELKKLDPEAGAAAEAALEAHLAILELAKKFSTKVTLNVAEAMTRGLERALKEAKARIAALK | not found
4 | d8r1_design_ppi_1493_dldesign_0_cycle1_af2pred (protein) AAESEALRQQAIDLAQKAAEIAADDENAEEVKARIDAAIAHLQAGDYAAAAADLLAAAKLASPEARGYILKALLKAMEAA | binds (active)
5 | d8r1_design_ppi_323_dldesign_0_cycle1_af2pred (protein) SALEEAKRAIAEARELAAEAKARGPAAAPAAAIAANAIAGAELLVELGSYEAATAVARAGIRVARAYLAAV | not found
6 | d8r1_design_ppi_400_dldesign_0_cycle0_af2pred (protein) SAELAAIKAAAENARAGAILLAKESKAETALKFNEAAKERLLKLAAATADAKAAKAVVEEEAKKAEEEIKKIGEE | not found
7 | d8r1_design_ppi_1124_dldesign_0_cycle1_af2pred (protein) STATAAANAAAFSSKGAAVVGDKFAPSVESVLERVVELDPAAGLAAAEAVAAAAAAHPAVRAVAEAVAARARAAL | not found
8 | d8r1_design_ppi_592_dldesign_0_cycle1_af2pred (protein) GDAEDAVRAAENALKSAENYLAKADTLEQAQKAINAAKGAREFIKYAAKLGADPATVAALEKKANAVEEAAKAKAKALA | not found
9 | d8r1_design_ppi_1265_dldesign_0_cycle0_af2pred (protein) SETEEGAKALIRAAANAAKYLAKKYGELAKKLAELVKKALEAGPEEAVKYLEEAAALAKEAGQKTGGTKAFAALQATLKKAAELKKK | not found
10 | d8r1_design_ppi_897_dldesign_0_cycle1_af2pred (protein) NPEAKDAALVKIGEGASYVAAASGDTAVARTVFTTSYTGVQEGNLEAAAAAAVATVAAAVDAATAARVAALAAAAVAAYKA | not found
11 | d8r1_design_ppi_994_dldesign_0_cycle1_af2pred (protein) GKVEELEKKFREELQAAADLIAELRKADPELGKLAAKALAYALANPELGRKLAEEVAAKSPLGAKAAAEILALIETREELLKAEKEA | not found
12 | d8r1_design_ppi_482_dldesign_0_cycle0_af2pred (protein) STTDEMIEKIAKAAQEAMKLAKEGKYEEAYALLKKMAEEAAKVSESLGALAKGVAEAMKNWIDKYKAEKA | not found
13 | d8r1_design_ppi_416_dldesign_0_cycle0_af2pred (protein) SEEAARILAETLGTISAQTAAAKAAAAAGDVEAARAAAAAARAAAEEGAKRLEELGNKSGAEALRSIGAATAAHIKALAAKAAA | binds (active)
14 | d8r1_design_ppi_540_dldesign_0_cycle1_af2pred (protein) DKKTETILAGMEAASNAAALLKKDPAAGGAYLLAKAKEVGAAVGNAADIVPAAAAAAADPATAAARLREFVSIVVSSVTS | not found
15 | d8r1_design_ppi_700_dldesign_0_cycle0_af2pred (protein) SENKAKMEEHLAKAKEALLKGDPAAAPLAEAMAKAAKEEGPAALMAAAAAAYAAVVAADPSAAPLASQALAHAAKAAIYLGDS | not found
16 | d8r1_design_ppi_1481_dldesign_0_cycle1_af2pred (protein) SSDEDYAALVEGMALASQTYAQARALIAATGAAGGAQARALAQAAAAQLRAAGAKYPSRAAQYDALADGLVRTVTAAAA | binds (active)
17 | d8r1_design_ppi_345_dldesign_0_cycle1_af2pred (protein) ATAEATATKIKTGIEKMLKLSKELGKGALINAAAAAKASAKVMDKLLADPSITPAARAALTAARDEAEKAAKEAEAEAKKL | not found
18 | d8r1_design_ppi_1429_dldesign_0_cycle1_af2pred (protein) SSLKREEILRKTAEAMAEATLAKVRELAKEDPERARRALENMRALLALLGPVAAKIGEEAYARGLAIIAEIA | not found
19 | d8r1_design_ppi_482_dldesign_0_cycle1_af2pred (protein) SESEEWIKEITDAANQAVALAKAGKTAEAYALLDATAAKAAAKSPSRGALAKGVADAMRVYIDKYAAKKA | binds (active)
20 | d8r1_design_ppi_87_dldesign_0_cycle1_af2pred (protein) SEEEFERRIAIAAEQLAAMDAALAAIKASGDAAEKQALLAQLRAAGEEMAKALGPAGAAIAEALLAQAEAALAA | not found

Row | Binder | binding in a display sort
21 | d8r1_design_ppi_43_dldesign_0_cycle1_af2pred (protein) EEALKKASEALSEAARLAIKNPAYLPAFAATGAAYGKVLEAYKKSPEEAKKAAKELLALYEKEVAAAKAAL | not found
22 | d8r1_design_ppi_1038_dldesign_0_cycle1_af2pred (protein) SDKRLAKNTAEAILRRTKELAKKAAAATAEEAKALAAIAEKGAKSAEAVAKKSGDEETKKLAKEAKEAAKKAKE | not found
23 | d8r1_design_ppi_1381_dldesign_0_cycle1_af2pred (protein) AAARQELVDRALAALDAARAASPEEAVAIAPKAYGLAVMVGEDPRVQAALEAAAAANPAAAPILNEALALARATAAAQAAARAAA | not found
24 | d8r1_design_ppi_637_dldesign_0_cycle1_af2pred (protein) MTAEAAKAEVRARLEAAGERAAEAAKERGADYEAVLAAARSMAERAAADPDPEAALARGAEALAFLEALEKYYRE | not found
25 | d8r1_design_ppi_47_dldesign_0_cycle1_af2pred (protein) GQAALDAAAKRLDELTKEAEKASPNTGKAVEAIRDGSIRVATALFAAGDAARGRAALENGVAASEKLVEATKS | not found
26 | d8r1_design_ppi_996_dldesign_0_cycle1_af2pred (protein) SASDIKAAQKAAAAVLRVAAERFPEVAAVAEPAAETAYNGDAETAIKAILEAAEAIRAAAARLPGGAELRAYADALENIAALLKRLAA | not found
27 | d8r1_design_ppi_882_dldesign_0_cycle1_af2pred (protein) MTPEEAAAEARRIGDGAAAAIAASTDVATAKAIYDRAVTELTALAAAFPEVAHVASAELVKVAKAYIAKGDAL | not found
28 | d8r1_design_ppi_882_dldesign_0_cycle0_af2pred (protein) MTPEEAAAAARAIGAAAAAAIAASTDLATAGALADAAFRALVALAAAFPEVAPVASAEMAAVAKAFIAKGDAL | not found
29 | d8r1_design_ppi_118_dldesign_0_cycle0_af2pred (protein) GLVSLLRAAKNTLESAIEAEDAEKAAKYLAGAAQLLEGAAKLDPRVEPAAKLAKEAAAAAKADIEKGKAKAKEALKAVEELLKEAEEE | not found
30 | d8r1_design_ppi_674_dldesign_0_cycle1_af2pred (protein) SEEKINQAWIDTSKASELILAGEELSVTDPEKGAALIEKGRALAEEAAKAVPSKAEAILSTAEKTLEVAKARAAEVAA | not found
31 | d8r1_design_ppi_508_dldesign_0_cycle1_af2pred (protein) AGKEALAKAIAEVKELVTAAMLANQKSREEGIKTAKEQAEKAKKLAEEAKASPLAAEIVKVLQSGRDFLEKLAEMLKES | not found
32 | d8r1_design_ppi_412_dldesign_0_cycle1_af2pred (protein) AKAAQLRATSDLYALAYIAEKKVGKALADKLRAAAASGDPAAMLAAAEEAAKAIGEIGKRLYERLVAALA | not found
33 | d8r1_design_ppi_1136_dldesign_0_cycle1_af2pred (protein) AAEKEARDLAAADNAIALVKKMLEAGVSPENALATAEAAAALLSPAARARLLAAARAIVAAHEAAKAAAAA | not found
34 | d8r1_design_ppi_753_dldesign_0_cycle0_af2pred (protein) SAEAQAALAGARAAVAGAELLVEVAEETGSQGALRAAKRAAEAAEEAARKAAELGAEEEARELEERAREVRERAEKLE | not found
35 | d8r1_design_ppi_700_dldesign_0_cycle1_af2pred (protein) EETKKKRDEYVKKAGEALLKADPTLTAQAAAIKDAAYNAGPAALMAAMAAAYKAAVAANPANAPYAAEAVNYAAKAAIYAKEA | not found
36 | d8r1_design_ppi_1102_dldesign_0_cycle1_af2pred (protein) DAVREAGVAAAQAIKVALDEGDKELANAVSEAARAAVADPALAPLVKEGAELIIDPEKREQGRELVEKAVAAYKAAQ | not found
37 | d8r1_design_ppi_753_dldesign_0_cycle1_af2pred (protein) NAAAKAALAAAKAAVEGASLLVEVAEKEGSKGMLEAAKRVAEEAIAAAEKAAKLGATEEAAKLKAQAKEVKKRAEKLE | not found
38 | d8r1_design_ppi_1339_dldesign_0_cycle0_af2pred (protein) DEAWLAEIKALVSAAVAAAREGDVAALAAAQAAAAALAAAAPASVKPAAANATAGIATLLELTKERLEEKA | not found
39 | d8r1_design_ppi_266_dldesign_0_cycle0_af2pred (protein) SKVEEAKERFEKVVEEAEKKVKEALAKAKTAEEALKASIEAIKEAASEIAKIYSEVGEEVADLAVEALARLSALTAEAKAAAAKKAAA | not found
